Results filed as inconclusive are left out. A number with no mark means an inactive call. The source made the active and inactive calls. Calls come from the whole dose curve; as a rule, active = well fitted curve in the direction sought with a large enough effect; inconclusive = small, poorly fitted or top-dose-only effect, or another doubt; inactive = no such curve, though single readings can be large; an effect the other way counts as inactive or inconclusive.
Columns and labels:
[1] = Quantitative High-Throughput drug screen in 47 multiple myeloma cell lines against the NCATS MIPE library collection: KMS26_JCRB cell viability assay (AID 1918975); note: nearly all actives have a fitted effect of over 45% in size
Method in brief: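 Myeloma cells (500 per well) were exposed to MIPE 4.0 compounds by pin transfer and incubated 48 hours at 37C, 5% CO2. Viability was read as ATP by CellTiter-Glo luminescence, normalised to DMSO (100%) and media-only (0%) wells.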

[2] = Quantitative High-Throughput drug screen in 47 multiple myeloma cell lines against the NCATS MIPE library collection: MMM1_PLB cell viability assay (AID 1918976); note: nearly all actives have a fitted effect of over 35% in size
Method in brief: (§1)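 Plated at 500 cells per well, myeloma lines received MIPE 4.0 compounds by pin tool. Following 48 h culture at 37 °C, CellTiter-Glo luminescence gave viability relative to DMSO and media-only controls.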

[3] = Quantitative High-Throughput drug screen in 47 multiple myeloma cell lines against the NCATS MIPE library collection: MM1S_ATCC cell viability assay (AID 1918980); note: nearly all actives have a fitted effect of over 45% in size
Method in brief: as §1

[4] = Quantitative High-Throughput drug screen in 47 multiple myeloma cell lines against the NCATS MIPE library collection: MM1R_ATCC cell viability assay (AID 1918981); note: nearly all actives have a fitted effect of over 35% in size
Method in brief: as §1

[5] = Quantitative High-Throughput drug screen in 47 multiple myeloma cell lines against the NCATS MIPE library collection: LP1_DSMZ cell viability assay (AID 1918982); note: nearly all actives have a fitted effect of over 35% in size
Method in brief: as §1

[6] = Quantitative High-Throughput drug screen in 47 multiple myeloma cell lines against the NCATS MIPE library collection: KMS28PE_JCRB cell viability assay (AID 1918983); note: nearly all actives have a fitted effect of over 35% in size
Method in brief: as §1

[7] = Quantitative High-Throughput drug screen in 47 multiple myeloma cell lines against the NCATS MIPE library collection: L363_DSMZ cell viability assay (AID 1918984); note: nearly all actives have a fitted effect of over 40% in size
Method in brief: as §1

[8] = Quantitative High-Throughput drug screen in 47 multiple myeloma cell lines against the NCATS MIPE library collection: OCIMY7_PLB cell viability assay (AID 1918987); note: nearly all actives have a fitted effect of over 65% in size
Method in brief: as §1

[9] = Quantitative High-Throughput drug screen in 47 multiple myeloma cell lines against the NCATS MIPE library collection: OCIMY5_PLB cell viability assay (AID 1918988); note: nearly all actives have a fitted effect of over 65% in size
Method in brief: as §1

[10] = Quantitative High-Throughput drug screen in 47 multiple myeloma cell lines against the NCATS MIPE library collection: OPM1_PLB cell viability assay (AID 1918989); note: nearly all actives have a fitted effect of over 40% in size
Method in brief: as §1

[11] = Quantitative High-Throughput drug screen in 47 multiple myeloma cell lines against the NCATS MIPE library collection: XG6_PLB cell viability assay (AID 1919865); note: nearly all actives have a fitted effect of over 40% in size
Method in brief: as §1

[12] = Quantitative High-Throughput drug screen in 47 multiple myeloma cell lines against the NCATS MIPE library collection: XG1_PLB cell viability assay (AID 1919866); note: nearly all actives have a fitted effect of over 35% in size
Method in brief: as §1

[13] = Quantitative High-Throughput drug screen in 47 multiple myeloma cell lines against the NCATS MIPE library collection: VP6_DJ cell viability assay (AID 1919867); note: nearly all actives have a fitted effect of over 40% in size
Method in brief: as §1

[14] = Quantitative High-Throughput drug screen in 47 multiple myeloma cell lines against the NCATS MIPE library collection: NCIH929_DSMZ cell viability assay (AID 1918978); note: nearly all actives have a fitted effect of over 35% in size
Method in brief: as §1

[15] = Quantitative High-Throughput drug screen in 47 multiple myeloma cell lines against the NCATS MIPE library collection: KMS34_JCRB cell viability assay (AID 1918985); note: nearly all actives have a fitted effect of over 40% in size
Method in brief: as §1

[16] = Quantitative High-Throughput drug screen in 47 multiple myeloma cell lines against the NCATS MIPE library collection: SKMM1_PLB cell viability assay (AID 1919863); conditions: SKMM1 myeloma viability, CellTiter-Glo ATP, 48 h; viability: stronger effect = lower value; note: nearly all actives have a fitted effect of over 35% in size; for viability: series mostly up to about 46 µM
Method in brief: as §1

[17] = Quantitative High-Throughput drug screen in 47 multiple myeloma cell lines against the NCATS MIPE library collection: OCIMY1_PLB cell viability assay (AID 1918979); note: nearly all actives have a fitted effect of over 35% in size; for viability: series mostly up to about 46 µM
Method in brief: as §1

[18] = Quantitative High-Throughput drug screen in 47 multiple myeloma cell lines against the NCATS MIPE library collection: U266_ATCC cell viability assay (AID 1919864); note: nearly all actives have a fitted effect of over 35% in size
Method in brief: as §1
Potency is the fitted concentration of half-maximal effect.

Compound	Potency [1]	Potency [2]	Potency [3]	Potency [4]	Potency [5]	Potency [6]	Potency [7]	Potency [8]	Potency [9]	Potency [10]	Potency [11]	Potency [12]	Potency [13]	Potency [14]	Potency [15]	Potency [16]	Potency [17]	viability [16] [%]	Potency [18]
CC1(O)CC(c2nc(-c3ccc4ccc(-c5ccccc5)nc4c3)c3c(N)nccn23)C1 (centres undefined)	0.833 µM (active)	0.209 µM (active)	0.132 µM (active)	0.187 µM (active)	0.235 µM (active)	0.264 µM (active)	0.662 µM (active)	0.209 µM (active)	0.235 µM (active)	18.7 µM (active)	5.26 µM (active)	5.9 µM (active)	0.166 µM (active)	–	–	–	–	–	–
Nc1ccc(C(=O)c2cc3c(ccc4ccccc43)[nH]2)cc1	16.6 µM (active)	6.62 µM (active)	–	–	5.26 µM (active)	9.35 µM (active)	–	0.743 µM (active)	2.64 µM (active)	7.43 µM (active)	0.662 µM (active)	0.662 µM (active)	3.72 µM (active)	18.7 µM (active)	4.18 µM (active)	2.96 µM (active)	–	–	–
Cn1c2cc(S(C)=O)sc2c2cnn(Cc3cccc(N)c3)c(=O)c21 (centres undefined)	inactive	3.32 µM (active)	inactive	inactive	–	inactive	–	–	–	inactive	inactive	inactive	–	inactive	inactive	–	inactive	114	inactive
CCN1CCN(Cc2ccc(-c3cc4c(N[C@H](C)c5ccccc5)ncnc4[nH]3)cc2)CC1	0.935 µM (active)	18.7 µM (active)	–	–	–	–	0.0235 µM (active)	inactive	–	0.372 µM (active)	–	–	–	–	–	–	3.32 µM (active)	–	–
Cc1cc(Nc2nc(N[C@@H](C)c3ccc(F)cc3)c(C#N)cc2F)n[nH]1	8.33 µM (active)	6.62 µM (active)	20.9 µM (active)	3.32 µM (active)	–	0.935 µM (active)	–	0.418 µM (active)	4.18 µM (active)	1.32 µM (active)	1.05 µM (active)	–	4.69 µM (active)	13.2 µM (active)	0.833 µM (active)	1.05 µM (active)	–	–	16.6 µM (active)
Cc1cc(Nc2ncnc3ccc(-c4ccc(CNCCS(C)(=O)=O)o4)cc23)ccc1Oc1ccn2ncnc2c1	26.4 µM (active)	3.32 µM (active)	5.9 µM (active)	20.9 µM (active)	7.43 µM (active)	23.5 µM (active)	0.372 µM (active)	9.35 µM (active)	16.6 µM (active)	5.9 µM (active)	1.66 µM (active)	6.62 µM (active)	1.48 µM (active)	4.18 µM (active)	–	26.4 µM (active)	–	–	18.7 µM (active)
COc1c(OCCCN2CCOCC2)ccc2c3n(c(=NC(=O)c4cnc(N)nc4)nc12)CCN3	0.407 µM (active)	0.0512 µM (active)	0.0911 µM (active)	0.0812 µM (active)	–	0.0645 µM (active)	–	–	0.102 µM (active)	0.812 µM (active)	–	–	0.457 µM (active)	–	0.257 µM (active)	0.162 µM (active)	0.0204 µM (active)	–	0.645 µM (active)
O=C(c1cncc(Br)c1)N1CCC(N2CCCC2)CC1	inactive	inactive	inactive	inactive	inactive	–	inactive	inactive	–	–	inactive	inactive	inactive	–	–	–	–	–	inactive
Cc1nc2cnc3ccc(C#Cc4cccnc4)cc3c2n1-c1ccc(C(C)(C)C#N)cc1	1.32 µM (active)	0.148 µM (active)	0.0743 µM (active)	0.166 µM (active)	0.0833 µM (active)	–	–	0.105 µM (active)	6.62 µM (active)	0.0526 µM (active)	0.0105 µM (active)	0.0105 µM (active)	0.0743 µM (active)	0.0264 µM (active)	–	3.72 µM (active)	1.48 µM (active)	–	–
CC1(C)CCC(c2ccc(Cl)cc2)=C(CN2CCN(c3ccc(C(=O)NS(=O)(=O)c4ccc(N[C@H](CCN5CCOCC5)CSc5ccccc5)c(S(=O)(=O)C(F)(F)F)c4)cc3)CC2)C1	0.105 µM (active)	0.0935 µM (active)	0.332 µM (active)	0.187 µM (active)	20.9 µM (active)	0.469 µM (active)	–	0.001 µM (active)	0.0372 µM (active)	5.26 µM (active)	11.8 µM (active)	–	0.372 µM (active)	13.2 µM (active)	9.35 µM (active)	–	7.43 µM (active)	–	14.8 µM (active)
CC(=O)OCC(=O)[C@@]1(O)[C@H](C)C[C@H]2[C@@H]3C=C(C)C4=Cc5c(cnn5-c5ccccc5)C[C@]4(C)[C@@H]3[C@@H](O)C[C@@]21C	10.5 µM (active)	16.6 µM (active)	0.0132 µM (active)	9.35 µM (active)	–	20.9 µM (active)	0.0469 µM (active)	7.43 µM (active)	7.43 µM (active)	9.35 µM (active)	4.18 µM (active)	5.26 µM (active)	9.35 µM (active)	8.33 µM (active)	8.33 µM (active)	18.7 µM (active)	9.35 µM (active)	–	7.43 µM (active)

— PubChem BioAssay (NCATS)
